Experimental data: PubChem BioAssay (NCI)
Compounds without any hit were thinned out: in the full panel of roughly 83,000, 20% have a hit.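 Method: cells in 96-well plates; compound added at one concentration; 48 h incubation; percent growth measured; values under 10 scored active.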 Unmarked numbers belong to inactive results. Active and inactive are the calls of the source.

Test system: BT-549 breast
Assay: NCI-60 one-dose screen, 48 h (100 = growth as untreated, 0 = no growth, -100 = all killed)
Details: 10 µM

| SMILES | growth |
| --- | --- |
| COc1ccc2[nH]c(=O)c(CSc3ccc(Nc4nccc(-c5ccc(Cl)cc5)n4)cc3)cc2c1 | 104% |
| CCOC(=O)C1=C(N)N(c2ccccc2)C2=C(C(=O)CC(C)(C)C2)C1c1ccccc1OC (configuration not stated) | 105% |
| COc1cccc2nc(Nc3cccc(NC(=O)c4ccc(CN5CCCN(C)CC5)c(C(F)(F)F)c4)c3)ccc12 | -92.5% (active) |
| COc1cc(C2CC(c3ccc(C)cc3)=Nc3c(N)nc(N)nc3N2)ccc1Oc1nc(Nc2ccc(F)cc2)nc(N(C)C)n1 (configuration not stated) | 65.4% |
| CC(=O)Nc1ccc(-c2cn(-c3cccc(C(=O)Nc4ccc(Cl)c(C(F)(F)F)c4)c3)nn2)cn1 | -52.7% (active) |
| Cc1cc(C(F)(F)F)ccc1C(=O)Nc1sc2c(c1C#N)CCC(=O)C2 | -76.1% (active) |
| COc1ccc(OC)c(/C=N/NC(=O)c2ccc3nc(-c4ccc(Cl)cc4)[nH]c3c2)c1 | 74.3% |
| CC1=N/C(=C\c2ccc(N(C)C)cc2)C(=O)N1CCc1ccc(S(N)(=O)=O)cc1 | 92.7% |
| Cc1ccc(-c2cc(C(=O)N=Nc3c(O)[nH]c4ccc(Br)cc34)c3ccccc3n2)cc1 | 86.3% |
| COc1ccccc1C(=O)NNC(=O)CSc1nc2c(c(=O)[nH]1)CCCC2 | 101% |
| C=C1CCC2C3(C)COC(c4cccc(F)c4)OC3CCC2(C)C1CC(O)C1=CCOC1=O (configuration not stated) | -4.37% (active) |
| C=C1CCC2C3(C)COC(c4c(F)cccc4F)OC3CCC2(C)C1C/C=C1/C(=O)OCC1O (configuration not stated) | -78.4% (active) |
| Nc1nnc(-c2c[nH]c3ccc(F)cc23)c(-c2c[nH]c3ncccc23)n1 | 46.7% |
| CC(=O)NS(=O)(=O)c1ccc(NC(=O)CSC2=NC(c3ccccc3)C(C(C)=O)=C(C)N2)cc1 (configuration not stated) | 116% |
| COC1=C[C@@]23CCC(=O)N2CCc2cc4c(cc2[C@H]3[C@H]1OC(=O)C(C)(C)O)OCO4 | 98.9% |
| Nc1nc(-c2ccccc2)cs1 | 31.1% |
| COC(=O)c1c(C(=O)OC)c2n(c1C)[C@@H]([C@@H](C)[C@H]1CC[C@H]3[C@@H]4CCC5=CC(=O)CC[C@]5(C)[C@H]4CC[C@]13C)SC2 | -3.38% (active) |
| C/C(=N\NC(N)=S)c1ccc(Nc2nc(SC(C)C)nc(-c3ccccc3)c2C#N)cc1 | 28.5% |
| COc1ccc(-c2cc(-c3cc(C(=O)c4ccc(Br)cc4)n4ccc(C)cc34)nc(N)c2C#N)cc1 | 104% |
| CC(=O)Nc1ccc(-n2cnc3cc(-c4ccc(NS(C)(=O)=O)cc4)ccc32)cc1 | 75.4% |
| O=c1cc(-c2ccccc2)oc2cc(OCCCCNCc3ccccc3)cc(O)c12 | 78.5% |
| C/C(=N\N=C\c1ccc(Cl)c([N+](=O)[O-])c1)c1ccc2c(c1)Nc1ccccc1S2 | 58.4% |
| N#Cc1c(-c2ccc(Cl)cc2)cc(-c2ccccc2)nc1OCc1ccccc1 | 83.4% |
| COc1cccc(/C=N/NC(=O)c2ccc3nc(-c4ccc(Cl)cc4)[nH]c3c2)c1O | -96.7% (active) |
| COc1ccc(/C(CSc2nnc(-c3c[nH]c4ccccc34)n2-c2ccccc2)=N/O)cc1 | 16.5% |

Test system: MDA-MB-435 melanoma
Assay: as above
Details: 10 µM

| SMILES | growth |
| --- | --- |
| O=S(=O)(Nc1ncccn1)c1ccc(-n2c(-c3ccccc3)nc(-c3ccccc3)c2-c2ccccc2)cc1 | 101% |
| COc1ccc(-c2cc(-c3cc(C(=O)c4ccccc4)n4ccc(C)cc34)nc(N)c2C#N)cc1 | 78.5% |
| N#Cc1ccc(NC(=O)CSc2ccc(-c3ccc(Br)cc3)nn2)cc1 | 65.1% |
| CCCn1c(O)c(N=Nc2nc(-c3cc4ccccc4oc3=O)cs2)c2cc(Br)ccc21 | 105% |
| COc1cc2oc(-c3cccc(C(=O)Nc4ccc(Cl)cc4)c3)cc(=O)c2c(OCCNC(=O)CNC(=O)OC(C)(C)C)c1OC | 66.7% |
| CCCCOc1ccc(Nc2nc3ccccc3nc2Nc2ccc(OCCCC)cc2)cc1 | 88.4% |
| COc1cc(NC(=O)CSc2nnc(-c3ccc4nc(-c5ccc(Cl)cc5)[nH]c4c3)o2)cc(OC)c1OC | 67.8% |
| O=C(NO)c1ccc(CNC(=O)[C@H]2Cc3c([nH]c4ccccc34)[C@H](c3ccc(Cl)cc3)N2)cc1 | 4.26% (active) |
| N#Cc1c(NC(=O)c2ccc(C(F)(F)F)c(Cl)c2)sc2c1CCC(=O)C2 | -68.4% (active) |
| O=C(Cc1ccc2c(c1)CN(C1CCC(=O)NC1=O)C2=O)NCc1cccc2ccccc12 (configuration not stated) | -15.1% (active) |
| CCOC(=O)CNC(=O)CN(Cc1ccccc1)C(=O)[C@@]1(C)CCC[C@]2(C)[C@H]3C[C@H]4C(C(C)C)=C[C@]3(CC[C@H]21)[C@@H]1C(=O)OC(=O)[C@@H]14 | 78.5% |
| O=C(NCCCCCCCCCC[P+](c1ccccc1)(c1ccccc1)c1ccccc1)c1ccc(-n2nc(-c3ccccc3O)nc2-c2ccccc2O)cc1 | -81.3% (active) |
| COc1ccc2[nH]c(=O)c(CSc3ccc(Nc4nccc(-c5ccc(Cl)cc5)n4)cc3)cc2c1 | 111% |
| CCOC(=O)C1=C(N)N(c2ccccc2)C2=C(C(=O)CC(C)(C)C2)C1c1ccccc1OC (configuration not stated) | 112% |
| COc1cccc2nc(Nc3cccc(NC(=O)c4ccc(CN5CCCN(C)CC5)c(C(F)(F)F)c4)c3)ccc12 | -100% (active) |
| COc1cc(C2CC(c3ccc(C)cc3)=Nc3c(N)nc(N)nc3N2)ccc1Oc1nc(Nc2ccc(F)cc2)nc(N(C)C)n1 (configuration not stated) | 63.2% |
| CC(=O)Nc1ccc(-c2cn(-c3cccc(C(=O)Nc4ccc(Cl)c(C(F)(F)F)c4)c3)nn2)cn1 | -70.6% (active) |
| Cc1cc(C(F)(F)F)ccc1C(=O)Nc1sc2c(c1C#N)CCC(=O)C2 | -48.1% (active) |
| COc1ccc(OC)c(/C=N/NC(=O)c2ccc3nc(-c4ccc(Cl)cc4)[nH]c3c2)c1 | 85.7% |

| SMILES | growth |
| --- | --- |
| CC1=N/C(=C\c2ccc(N(C)C)cc2)C(=O)N1CCc1ccc(S(N)(=O)=O)cc1 | 110% |
| Cc1ccc(-c2cc(C(=O)N=Nc3c(O)[nH]c4ccc(Br)cc34)c3ccccc3n2)cc1 | 45.1% |
| COc1ccccc1C(=O)NNC(=O)CSc1nc2c(c(=O)[nH]1)CCCC2 | 109% |
| C=C1CCC2C3(C)COC(c4cccc(F)c4)OC3CCC2(C)C1CC(O)C1=CCOC1=O (configuration not stated) | 57.7% |
| C=C1CCC2C3(C)COC(c4c(F)cccc4F)OC3CCC2(C)C1C/C=C1/C(=O)OCC1O (configuration not stated) | -9.65% (active) |
| Nc1nnc(-c2c[nH]c3ccc(F)cc23)c(-c2c[nH]c3ncccc23)n1 | 60.9% |
| CC(=O)NS(=O)(=O)c1ccc(NC(=O)CSC2=NC(c3ccccc3)C(C(C)=O)=C(C)N2)cc1 (configuration not stated) | 104% |
| COC1=C[C@@]23CCC(=O)N2CCc2cc4c(cc2[C@H]3[C@H]1OC(=O)C(C)(C)O)OCO4 | 98.4% |
| Nc1nc(-c2ccccc2)cs1 | 67.9% |
| COC(=O)c1c(C(=O)OC)c2n(c1C)[C@@H]([C@@H](C)[C@H]1CC[C@H]3[C@@H]4CCC5=CC(=O)CC[C@]5(C)[C@H]4CC[C@]13C)SC2 | 22.4% |
| C/C(=N\NC(N)=S)c1ccc(Nc2nc(SC(C)C)nc(-c3ccccc3)c2C#N)cc1 | 82.6% |
| COc1ccc(-c2cc(-c3cc(C(=O)c4ccc(Br)cc4)n4ccc(C)cc34)nc(N)c2C#N)cc1 | 92.7% |
| CC(=O)Nc1ccc(-n2cnc3cc(-c4ccc(NS(C)(=O)=O)cc4)ccc32)cc1 | 51.7% |
| O=c1cc(-c2ccccc2)oc2cc(OCCCCNCc3ccccc3)cc(O)c12 | -31.5% (active) |
| C/C(=N\N=C\c1ccc(Cl)c([N+](=O)[O-])c1)c1ccc2c(c1)Nc1ccccc1S2 | 49.9% |
| N#Cc1c(-c2ccc(Cl)cc2)cc(-c2ccccc2)nc1OCc1ccccc1 | 96.1% |
| COc1cccc(/C=N/NC(=O)c2ccc3nc(-c4ccc(Cl)cc4)[nH]c3c2)c1O | -89.3% (active) |
| COc1ccc(/C(CSc2nnc(-c3c[nH]c4ccccc34)n2-c2ccccc2)=N/O)cc1 | -5.25% (active) |
